Assay results reported in PubChem BioAssay (NCI).
The panel holds about 79,000 compounds, 15% with a hit somewhere; the sample as a whole holds those more often. Values without a mark were called inactive. Rule as the data show it: active = growth inhibition above about 70%; inactive = the rest.

Assay: NCI Yeast Anticancer Drug Screen. Data for the rad50 strain (AID 155);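 also: 0% = growth of vehicle-only cultures of the same strain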
Conditions: S. cerevisiae rad50 strain growth inhibition; at 50.0 µM; hits give high values
Procedure, shortened: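 Readout: growth inhibition relative to vehicle-treated cultures. Compound exposure was carried out in a genetically defined yeast strain deficient in DNA damage repair.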
For COc1ccc(NC(=S)NNC(=O)c2nsc3ccccc23)cc1, the growth inhibition was 32.5%.
In the case of COc1ccc(CC2OCCC3c4ccccc4NC23)cc1OC (stereo unspecified), the growth inhibition is reported as -3.2%.
C/C=N\N1C(=O)c2ccccc2C1=O gave a growth inhibition of 11.5%.
With CC(C)=CC1C(C(=O)Oc2c(Cl)c(Cl)c(Cl)c(Cl)c2Cl)C1(C)C (stereo unspecified) the growth inhibition was 12.5%.
Work on O=[N+]([O-])c1c(Cl)cc(Cl)c([N+](=O)[O-])c1-c1ccccc1 yielded a growth inhibition of -17.1%.
In the case of Cc1cccc(Nc2nnc(Nc3cccc(C)n3)c3ccccc23)n1, the growth inhibition is reported as -2.15%.
C/C(CC(=O)c1ccccc1)=C1\C(=O)NN(c2ccccc2)C1=O showed a growth inhibition of 60.5%.
Work on O=C(/C=C/CC(O)(c1ccccc1)c1ccccc1)Nc1ccccc1Cl yielded a growth inhibition of -15.2%.
COc1ccc(C(=O)c2ccc(C)c3c(C)cccc23)cc1 showed a growth inhibition of 4.5%.
O=C1NC(=O)N2CCCOC2C1c1ccccc1 (stereo unspecified) gave a growth inhibition of 0.2%.
O=C1OC2(CC1n1cnc3ccccc3c1=O)C(=O)Nc1ccccc12 (stereo unspecified) gave a growth inhibition of 4.3%.
Compound COc1cc(OC)c(OC)cc1/C=N/N=C(\N)NO has a growth inhibition of -12.3%.
With CN(C)CCCN(c1nc2cc(Cl)ccc2o1)c1nc2cc(Cl)ccc2o1 the growth inhibition was 33.7%.
With COC(=O)C(C#N)(CCc1ccc([N+](=O)[O-])cc1)CCc1ccc([N+](=O)[O-])cc1 the growth inhibition was 14.8%.
Cc1ccc(S(=O)(=O)Nc2ccccc2-c2nc3ccc([N+](=O)[O-])cc3c(=O)o2)cc1 showed a growth inhibition of 35.6%.
With CC(=O)Oc1ccc(C(C)C)cc1 the growth inhibition was -9.55%.
